Several values for one entry are separate records, joined by “and”; a condition that tells them apart may be missing. Identical values can stand only once. About 2,000 (36%) of roughly 5,500 compounds were called active. Not shown: some 18% with an inconclusive outcome. Rule as the data show it: active = normalized growth mostly below about 0.91 (no sharp cut-off); inconclusive = no clear call, values can overlap the other calls; inactive = mostly above about 0.92. This is one part of the list. Some compounds were tested as several samples or in several runs, with calls that do not always agree.
Assay: chemical genetic growth profiling, strain panel (AID 1159580);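 also: tested at 20 µM; growth read once vehicle control cultures reached saturation at 30 °C; 1 = growth at the plate median or of vehicle wells; lower values mean less growth of the strain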
Settings: growth OD

Measured: normalized growth

COC(=O)C1=C(C)NC(C)=C(C(=O)OC)C1c1ccccc1[N+](=O)[O-]
active: S. cerevisiae deletion strains, locus YKL160W, strain elf1, stronger effect = lower value 0.901 | S. cerevisiae deletion strains, locus YKL190W, strain CNB1, stronger effect = lower value 0.84 | S. cerevisiae deletion strains, locus YKR001C, strain vps1, stronger effect = lower value 0.852 | S. cerevisiae deletion strains, locus YLR027C, strain aat2, stronger effect = lower value 0.899 | S. cerevisiae deletion strains, locus YLR039C, strain RIC1, stronger effect = lower value 0.535 | S. cerevisiae deletion strains, locus YLR221C, strain rsa3, stronger effect = lower value 0.893 | S. cerevisiae deletion strains, locus YLR258W, strain gsy2, stronger effect = lower value 0.886 | S. cerevisiae deletion strains, locus YLR262C, strain YPT6 (second series), stronger effect = lower value 0.44 | S. cerevisiae deletion strains, locus YLR262C, strain YPT6, stronger effect = lower value 0.352 | S. cerevisiae deletion strains, locus YLR268W, strain sec22, stronger effect = lower value 0.764 | S. cerevisiae deletion strains, locus YLR320W, strain mms22, stronger effect = lower value 0.864 | S. cerevisiae deletion strains, locus YLR342W, strain FKS1 (second series), stronger effect = lower value 0.643 | S. cerevisiae deletion strains, locus YLR418C, strain cdc73, stronger effect = lower value 0.706 | S. cerevisiae deletion strains, locus YML016C, strain PPZ1, stronger effect = lower value 0.899 | S. cerevisiae deletion strains, locus YMR058W, strain fet3, stronger effect = lower value 0.231 | S. cerevisiae deletion strains, locus YMR205C, strain PFK2, stronger effect = lower value 0.866 | S. cerevisiae deletion strains, locus YMR223W, strain ubp8, stronger effect = lower value 0.839 | S. cerevisiae deletion strains, locus YMR231W, strain pep5, stronger effect = lower value 0.81 | S. cerevisiae deletion strains, locus YMR307W, strain GAS1, stronger effect = lower value 0.43 and 0.863 | S. cerevisiae deletion strains, locus YNL067W, strain RPL9B, stronger effect = lower value 0.824 | S. cerevisiae deletion strains, locus YNL128W, strain TEP1, stronger effect = lower value 0.642 | S. cerevisiae deletion strains, locus YNL209W, strain ssb2, stronger effect = lower value 0.698 | S. cerevisiae deletion strains, locus YNL233W, strain BNI4, stronger effect = lower value 0.845 | S. cerevisiae deletion strains, locus YNL271C, strain bni1, stronger effect = lower value 0.909 | S. cerevisiae deletion strains, locus YNL307C, strain MCK1, stronger effect = lower value 0.903 | S. cerevisiae deletion strains, locus YOL006C, strain TOP1, stronger effect = lower value 0.202 | S. cerevisiae deletion strains, locus YOR061W, strain CKA2, stronger effect = lower value 0.794 | S. cerevisiae deletion strains, locus YOR069W, strain VPS5, stronger effect = lower value 0.906 | S. cerevisiae deletion strains, locus YOR070C, strain gyp1, stronger effect = lower value 0.916 | S. cerevisiae deletion strains, locus YOR106W, strain vam3, stronger effect = lower value 0.718 | S. cerevisiae deletion strains, locus YOR184W, strain ser1, stronger effect = lower value 0.792 | S. cerevisiae deletion strains, locus YOR265W, strain rbl2, stronger effect = lower value 0.903 | S. cerevisiae deletion strains, locus YPL051W, strain arl3, stronger effect = lower value 0.748 | S. cerevisiae deletion strains, locus YPL055C, strain LGE1, stronger effect = lower value 0.64 | S. cerevisiae deletion strains, locus YPL240C, strain hsp82, stronger effect = lower value 0.9 | S. cerevisiae deletion strains, locus YPR167C, strain met16, stronger effect = lower value 0.903 | S. cerevisiae deletion strains, strain wtn01, stronger effect = lower value 0.772 | S. cerevisiae strains, strain wild type, stronger effect = lower value 0.818
0.918 (active) and 0.978 (inactive): S. cerevisiae deletion strains, locus YNL322C, strain KRE1, stronger effect = lower value
inactive: S. cerevisiae deletion strains, locus YKL009W, strain mrt4, stronger effect = lower value 0.959 | S. cerevisiae deletion strains, locus YKL068W, stronger effect = lower value 0.965 | S. cerevisiae deletion strains, locus YKL085W, strain MDH1 (second series), stronger effect = lower value 0.956 | S. cerevisiae deletion strains, locus YKL085W, strain MDH1, stronger effect = lower value 0.956 | S. cerevisiae deletion strains, locus YKR026C, strain gcn3, stronger effect = lower value 0.968 | S. cerevisiae deletion strains, locus YKR091W, strain srl3, stronger effect = lower value 0.954 | S. cerevisiae deletion strains, locus YLL001W, strain dnm1, stronger effect = lower value 0.972 | S. cerevisiae deletion strains, locus YLL026W, stronger effect = lower value 0.946 | S. cerevisiae deletion strains, locus YLL041C, strain sdh2, stronger effect = lower value 0.931 | S. cerevisiae deletion strains, locus YLR058C, strain SHM2, stronger effect = lower value 0.996 | S. cerevisiae deletion strains, locus YLR102C, strain apc9, stronger effect = lower value 0.977 | S. cerevisiae deletion strains, locus YLR113W, strain HOG1, stronger effect = lower value 0.942 | S. cerevisiae deletion strains, locus YLR330W, strain CHS5, stronger effect = lower value 0.931 | S. cerevisiae deletion strains, locus YLR342W, strain FKS1, stronger effect = lower value 0.924 | S. cerevisiae deletion strains, locus YLR357W, strain rsc2, stronger effect = lower value 0.937 | S. cerevisiae deletion strains, locus YLR370C, strain arc18, stronger effect = lower value 0.942 | S. cerevisiae deletion strains, locus YLR371W, strain rom2, stronger effect = lower value 0.918 | S. cerevisiae deletion strains, locus YLR384C, strain iki3, stronger effect = lower value 0.976 | S. cerevisiae deletion strains, locus YML032C, strain rad52, stronger effect = lower value 0.959 | S. cerevisiae deletion strains, locus YML120C, strain ndi1, stronger effect = lower value 0.976 | S. cerevisiae deletion strains, locus YML124C, strain tub3, stronger effect = lower value 0.972 | S. cerevisiae deletion strains, locus YMR078C, strain ctf18, stronger effect = lower value 0.981 | S. cerevisiae deletion strains, locus YMR125W, strain sto1, stronger effect = lower value 1.02 | S. cerevisiae deletion strains, locus YMR129W, stronger effect = lower value 0.958 | S. cerevisiae deletion strains, locus YMR263W, strain SAP30, stronger effect = lower value 1 | S. cerevisiae deletion strains, locus YNL071W, strain lat1, stronger effect = lower value 0.941 | S. cerevisiae deletion strains, locus YNL153C, strain GIM3, stronger effect = lower value 0.939 | S. cerevisiae deletion strains, locus YNL175C, strain NOP13, stronger effect = lower value 1.01 | S. cerevisiae deletion strains, locus YNL183C, strain NPR1, stronger effect = lower value 0.927 | S. cerevisiae deletion strains, locus YNL197C, strain WHI3, stronger effect = lower value 0.997 | S. cerevisiae deletion strains, locus YNL224C, strain SQS1, stronger effect = lower value 1.02 | S. cerevisiae deletion strains, locus YNL248C, strain rpa49, stronger effect = lower value 0.951 | S. cerevisiae deletion strains, locus YNL250W, strain rad50, stronger effect = lower value 0.944 | S. cerevisiae deletion strains, locus YNL298W, strain CLA4, stronger effect = lower value 0.953 | S. cerevisiae deletion strains, locus YNL322C, strain KRE1 (second series), stronger effect = lower value 1 | S. cerevisiae deletion strains, locus YNR049C, strain mso1, stronger effect = lower value 0.962 | S. cerevisiae deletion strains, locus YNR052C, strain pop2, stronger effect = lower value 0.968 | S. cerevisiae deletion strains, locus YOL012C, strain htz1 0.327 | S. cerevisiae deletion strains, locus YOL147C, strain pex11, stronger effect = lower value 0.989 | S. cerevisiae deletion strains, locus YOR001W, strain rrp6, stronger effect = lower value 0.91 | S. cerevisiae deletion strains, locus YOR080W, strain dia2, stronger effect = lower value 0.978 | S. cerevisiae deletion strains, locus YOR083W, strain WHI5 (second series), stronger effect = lower value 1.03 | S. cerevisiae deletion strains, locus YOR083W, strain WHI5, stronger effect = lower value 0.909 | S. cerevisiae deletion strains, locus YOR136W, strain idh2, stronger effect = lower value 0.965 | S. cerevisiae deletion strains, locus YOR144C, strain elg1, stronger effect = lower value 0.99 | S. cerevisiae deletion strains, locus YOR231W, strain MKK1, stronger effect = lower value 0.999 | S. cerevisiae deletion strains, locus YOR270C, strain vph1, stronger effect = lower value 0.884 | S. cerevisiae deletion strains, locus YOR290C, strain snf2, stronger effect = lower value 0.958 | S. cerevisiae deletion strains, locus YOR316C, strain cot1, stronger effect = lower value 0.971 | S. cerevisiae deletion strains, locus YPL078C, strain atp4, stronger effect = lower value 0.984 | S. cerevisiae deletion strains, locus YPL106C, strain sse1, stronger effect = lower value 0.932 | S. cerevisiae deletion strains, locus YPL256C, strain CLN2, stronger effect = lower value 0.932 | S. cerevisiae deletion strains, locus YPR119W, strain clb2, stronger effect = lower value 0.981 | S. cerevisiae deletion strains, locus YPR141C, strain kar3, stronger effect = lower value 0.974 | S. cerevisiae deletion strains, locus YPR163C, strain tif3, stronger effect = lower value 0.958
0.918 (active) and 0.973 (inactive): S. cerevisiae deletion strains, locus YPL241C, strain CIN2, stronger effect = lower value

From PubChem BioAssay AID1159580 (chemical genetic matrix, 2015)
